# Test results as given in PubChem BioAssay (NCI).
# The panel holds about 83,000 compounds, 20% with a hit somewhere; the sample as a whole holds those more often.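 96-well plates, one dose, 48 hours. Percent growth reported; active if below 10.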 Values without a mark were called inactive. The source made the active and inactive calls.
# Legend:
# [1] = system: MDA-MB-468 breast; experiment: NCI-60 one-dose screen, 48 h (100 = growth as untreated, 0 = no growth, -100 = all killed); conditions: 10 µM unless noted
# [2] = system: HL-60(TB) leukemia; experiment: as above; conditions: 10 µM unless noted
SMILES,growth [1],growth [2]
O=S(=O)(c1ccc(Cl)cc1)C(Cl)(Cl)Cl,-20.4% (active),
CC[C@]12C=CCN3CC[C@@]4(c5ccc(OC)cc5N(C)[C@H]4[C@@](O)(C(=O)OC)[C@@H]1OC(=O)CCCC[P+](c1ccc(F)cc1)(c1ccc(F)cc1)c1ccc(F)cc1)[C@@H]32,,-32.2% (active)
Cc1cc(C)nc(/N=C(\N)Nc2ccc(S(=O)(=O)Nc3nc(C)cc(C)n3)cc2)n1,,94.7%
CC12CCC(=O)C=C1C(O)CC1C2CCC2(C)C(O)CCC12 (stereo not given),104%,
COc1ccn(C)c(=O)c1C#N,102%,
C=C[Se]CC(=O)/C=C/c1ccccc1,85.6%,
CCC(C)[C@H]1C(=O)O[C@H](C(C)C)C(=O)N(C)[C@@H](C(C)C)C(=O)O[C@H](C(C)C)C(=O)N(C)[C@@H](C(C)C)C(=O)O[C@H](C(C)C)C(=O)N1C (stereo not given in full),-0.302% (active),
ClCCN(CCCl)c1nc(Cl)c(C2CC(c3ccc(Cl)cc3)=NN2c2cc(Cl)cc(Cl)c2)s1 (stereo not given),112%,
O=C1CN2CCC1CC2,104%,
O=C1NC(=NC23CC4CC(CC(C4)C2)C3)N/C1=C\c1ccc2ncccc2c1,,-11.2% (active)
COc1ccc(-c2ccnc(SCc3cc4ccccc4[nH]c3=O)n2)cc1OC,,87%
ClCCN(CCCl)c1ccc(-n2cnc3c(Cl)ncnc32)cc1,-43.5% (active),
O=C(/C=C/Nc1ccc2oc(=O)ccc2c1)c1cc2cc(Br)ccc2oc1=O,,131%
c1cnc2[nH]cc(-c3csc(-c4cn(CCCCN5CCOCC5)c5ccccc45)n3)c2c1,35.1%,
CC(=O)O[C@H]1C(=O)[C@@]2(C)[C@H]([C@H](OC(=O)c3ccccc3)[C@]3(O)C[C@H](OC(=O)[C@H](OC(=O)OC[C@H]4COC(C)(C)O4)[C@@H](NC(=O)c4ccccc4)c4ccccc4)C(C)=C1C3(C)C)[C@]1(OC(C)=O)CO[C@@H]1C[C@@H]2O,-16.3% (active),
CC[C@]12C=CCN3CC[C@@]4(c5cc(C#CCNc6ccc(C)c(Nc7nccc(-c8cccnc8)n7)c6)c(OC)cc5N(C)[C@H]4[C@@](O)(C(=O)OC)[C@@H]1OC(C)=O)C32 (stereo not given in full),,30.8%
C=C1[C@@H](C)C2[C@H](Cc3ccccc3)NC(=O)[C@]23[C@H](OC(C)=O)/C=C/[C@@](C)(O)C(=O)[C@@H](C)C/C=C/[C@H]3[C@@H]1O (stereo not given in full),45.2%,
N#Cc1ccc(C(=O)Nn2c(N)cc3ccccc3c2=O)cc1,,98.5%

SMILES,growth [1],growth [2]
COCOc1cc2c(=O)c(C)c(C(=O)N[C@@H](Cc3ccccc3)C(O)C(=O)NCc3ccccc3)oc2cc1OC (stereo not given in full),,99.2%
COc1ccc(-c2ccc(OC)c(OC)c2OC)cc1,-20.7% (active),
Nc1cccnc1,130%,
CCOc1ccccc1[C@H]1C(C(=O)c2ccc(Cl)cc2)C2(N[C@@H]1c1ccccc1)C(=O)Nc1ccc(Br)cc12 (stereo not given in full),,-18.4% (active)
O=C(CNc1nc(-c2ccccc2)cs1)Nc1ccc([N+](=O)[O-])cc1,,5.69% (active)
N=C1N=C(SCc2nc3ccccc3[nH]2)NC(=O)/C1=C/c1ccc(Cl)cc1,,102%
C=C1CCC2C3(C)COC(c4ccco4)OC3CCC2(C)C1CC(Sc1ccccc1)C1=CCOC1=O (stereo not given),,-21.6% (active)
COc1cc(C=Nc2cccc(Br)c2)ccc1N(CCCl)CCCl,-18.8% (active),
CC(/C=N/N=C(N)N)=N/N=C(N)N,93.9%,
CC[C@H](C)[C@H](NC(=O)C12CC(NC(C)=O)(C1)C2)C(=O)N(C)[C@H](C[C@@H](OC(C)=O)c1nc(C(=O)N[C@@H](Cc2ccccc2)C[C@H](C)C(=O)OC)cs1)C(C)C,5.12% (active),
Cc1ccccc1Nc1nnc(-c2c[nH]c3ccccc23)o1,,-23.7% (active)
O=C(CC1(O)C(=O)Nc2ccccc21)c1ccc(C(=O)NCC2CCC3(CC2)OOC2(CCCCC2)OO3)cc1 (stereo not given),53.7%,
COc1ccc(/C=C/C(=O)c2ccc(N3CCN(C)CC3)cc2)c(C(F)(F)F)c1,,-24.7% (active)
O=C(Cc1ccccc1)c1ccccc1,106%,
COC1CC2C=C(C)/C=C/C=C/C(=O)NC(c3ccccc3)C/C=C/CCC(O)CC(=O)C2=C1O (stereo not given),-50.7% (active),
NC(CCl)CCl,96.8%,
COc1ccc(/C=C\c2cc(OC)c(OC)c(OC)c2)cc1NS(=O)(=O)c1ccc(Cl)cc1,42.2%,
